# Test results taken from PubChem BioAssay AID1053144 (Broad Institute, 2014).
# Out of some 3,400 compounds screened, about 160 (4.7%) were called active. A selection follows. Entries with a potency or affinity are not part of this list. A number with no mark means an inactive call.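 The calls were made as follows: active = fitted curve reaches 30% activation at a concentration no higher than the top valid tested dose, luminescence rising; inconclusive = no clear call, values can overlap the other calls; inactive = signal moving opposite to the expected increase, plus the rest.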
# Assay: TCF/LEF reporter activation in neural progenitors – cell-based, iPS-derived NPC, luciferase, Wnt3a, cherry-pick, dose response (AID 1053144);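 also: Wnt3a stimulus is conditioned medium from Wnt3a-transfected mouse L cells at 5% in well; 0% = neutral control wells and 100% = CHIR-99021 positive control wells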
# Conditions: Wnt3a EC25, 24 h; series mostly up to 26 µM; activation: at the top concentration
row,Structure (SMILES),activation
1,COc1cccc(C(=O)NC2=NCCS2)c1,2.66%
2,Cc1ccc(C(=O)NC2=NCCS2)cc1,9.97%
3,Cc1cnc(C(=O)Nc2nnc(C(C)C)s2)cn1,7.46%
4,CCOC(=O)C1(NC(=O)C2(NC(=O)CN3C(=O)c4ccccc4C3=O)CCCC2)CCCC1,3.07%
5,O=c1c2ccccc2c(=O)n(-c2ccccc2)n1-c1ccccc1,0.139%
6,Cc1cccc(/C(N)=N/OC(=O)c2cccs2)c1,16.7%
7,Cc1cccc(/C(N)=N/OC(=O)c2ccncc2)c1,6.69%
8,CC(Sc1nncn1C)C(=O)Nc1ccc(N2CCCCC2)cc1 (stereo unspecified),1.46%
9,O=C1c2ccccc2C(Nc2ccccc2)N1c1ccc(Cl)cn1 (stereo unspecified),2.25%
10,COc1n[nH]c(C(=O)Nc2nc3ccccc3s2)c1[N+](=O)[O-],13.5%
11,CN(C)S(=O)(=O)c1ccc(C(=O)NCCOc2ccccc2)cc1,11.9%
12,Cc1ccc(C(=O)CC(SCC(=O)O)c2ccc([N+](=O)[O-])cc2)cc1 (stereo unspecified),-14.7%
13,Cc1cc(C(=O)COC(=O)c2ccc(N)c([N+](=O)[O-])c2)c(C)n1Cc1ccc2c(c1)OCO2,5.38%
14,Nc1nc(Nc2ccccc2)sc1C(=O)c1ccccc1,19.5%
15,Cc1ccc2nc(NC(=O)c3ccc(Cl)s3)sc2c1,0.191%
16,Brc1ccc(-c2cn3ccccc3n2)cc1,14.5%
17,O=C(NCc1ccccn1)Nc1cccc(Cl)c1,8.88%
18,O=C(Nc1ccc(Cl)cc1)c1ccc(-c2ccccn2)s1,7.67%
19,C(=N\NCc1ccccc1)/c1ccc2ncccc2c1,4.68%
20,CN(C)c1ccc(N=Nc2cccc(F)c2)cc1,3.61%
21,CC(C)(CNC(=O)c1cccc(S(=O)(=O)N2CCCCC2)c1)N1CCOCC1,5.12%
22,Cc1ccc(CNC(=O)COC(=O)C2CCN(S(=O)(=O)c3cccs3)CC2)cc1,7.64%
23,Oc1[nH]c2ccccc2c1N=Nc1ccccc1,6.5%
24,O=C(N=Nc1c(O)[nH]c2ccccc12)c1ccc2c(c1)OCO2,5.2%
25,CCCCCn1c(CN2CCN(C(=O)c3ccco3)CC2)nc2c1c(=O)n(C)c(=O)n2C,-1.47%

row,Structure (SMILES),activation
1,O=C(CSc1nnc2ccccn12)c1ccc(Cl)cc1,5.28%
2,Cc1nnc(SCC(=O)c2ccc(Cl)cc2)n(N)c1=O,4.61%
3,CCCCN(CC)C(=O)c1cc2cc3ccc(OC)cc3nc2o1,6.64%
4,Cc1cc(C)cc(N(CC(=O)Nc2ccc(-c3nc4ccc(C)cc4s3)cc2)S(C)(=O)=O)c1,-0.43%
5,Cc1ccc2nc(-c3ccc(NS(=O)(=O)c4ccc(F)c(F)c4)cc3)sc2c1,-0.027%
6,Cc1ccc2nc(-c3ccc(NC(=O)COCC(=O)O)cc3)sc2c1,4.24%
7,CC1=CCC(C(=O)O)C(C(=O)Nc2ccc(-c3nc4ccc(C)cc4s3)cc2)C1 (stereo unspecified),8.13%
8,Cc1ccc2nc(-c3ccc(NC(=O)CSc4nc(N)cc(=O)[nH]4)cc3)sc2c1,3.34%
9,Cc1ccc(C2(C)NC(=O)N(CC(=O)Nc3ccc(-c4nc5ccc(C)cc5s4)cc3)C2=O)cc1 (stereo unspecified),2.88%
10,Cc1ccc(C)c(-n2ccnc2SCC(=O)Nc2cccc(S(=O)(=O)NC3=NCCC3)c2)c1,10.6%
11,CCC(=O)Nc1c(C(=O)Nc2ccc3c(c2)OCCO3)oc2ccccc12,12.9%
12,N=c1cc(C2(O)CCCCC2)n2c(nc3ccccc32)s1,1.82%
13,Cc1ccnc(NC(=O)C2CC(=O)N(c3ccc4c(c3)OCCO4)C2)c1 (stereo unspecified),3.35%
14,c1ccc(-c2nnc(-c3ccccn3)nn2)nc1,4.64%
15,CCC(=O)Nc1cc(C(=O)OCC(=O)c2ccccc2)ccc1C,18.1%
16,COC(=O)[C@H](CCSC)NC(=O)c1cccnc1SC,0.828%
17,O=C(CCN1C(=O)C2CCCCC2C1=O)Nc1nc2c(F)cc(F)cc2s1 (stereo unspecified),11.7%
18,CN(c1ccc(C(=O)NCCSC(C)(C)C)cc1)S(=O)(=O)c1ccccc1,-1.26%
19,Cc1ccc(C)c(OCc2nc3ccccc3[nH]2)c1,14%
20,COc1cccc(NC(=O)n2ncc3c(C)cccc32)c1,-11.3%
21,COc1ccc(NC(=O)N2CCCc3ccccc32)cc1,3.63%
22,O=C(Cc1noc2ccccc12)Nc1ccccn1,12.4%
23,Cc1nc(C(C)NC(=O)CCc2nnc(CCCc3ccccc3)o2)c(C)s1 (stereo unspecified),10.9%
24,c1ccc2nc(SCc3cn4ccccc4n3)cnc2c1,6.56%
25,CC(=O)Nc1ccc(-c2nc3ccccc3o2)cc1,7.88%

row,Structure (SMILES),activation
1,CC(=O)Nc1ccc2oc(-c3ccccc3)nc2c1,7.44%
2,O=C(N/N=C/c1ccc(F)cc1)c1ccccc1,6.49%
3,Cc1ccc(NC(=O)COc2ccc3c(c2)OCO3)c(Cl)c1,10.7%
4,COc1ccc(C(=O)Cc2ccc3c(c2)OCO3)c(O)c1,11.2%
5,Cc1ccc(/C=N/NC(=O)c2cccs2)cc1[N+](=O)[O-],7.64%
6,COc1ccc(/C=N/Nc2ccc([N+](=O)[O-])cc2)cc1O,10.8%
7,Cc1c(C(=O)OCC(=O)NCC2CCCO2)cccc1[N+](=O)[O-] (stereo unspecified),7.65%
8,Cc1cc(-c2nnc(-c3cccc(Cl)c3)o2)no1,14.5%
9,O=C(/C=C/c1ccc(O)cc1)c1ccccc1,15.6%
10,COc1ccc(/C=C/C(=O)c2ccccc2)c(OC)c1,8.57%
11,O=S(=O)(c1ccccc1)n1ccc(-c2cnc(-c3ccccc3)s2)n1,9.35%
12,O=C(Nc1ccc(F)c(Cl)c1)c1cc(-c2ccco2)on1,13.2%
13,CC(C)c1cc(C(=O)NCCc2ccccc2)no1,8.37%
14,O=C(Nc1cccnc1Cl)c1cc(-c2ccco2)on1,12.4%
15,COc1ccc(NC(=O)c2cc(-c3ccco3)on2)cc1,9.44%
16,Cc1ccc(NC(=O)/C=C/c2ccc3c(c2)OCO3)nc1,8.44%
17,COc1ccc(CNC(=O)Nc2cccc(C)c2)cc1,8.1%
18,Cc1ccc(SCC(=O)NC(=O)NCCC(C)C)c(C)c1,13.2%
19,Cc1ccc(OCC(=O)Nc2ccc(Cl)cc2)c([N+](=O)[O-])n1,17.6%
20,Cc1ccc(C(=O)CCC2CCCCC2=O)cc1 (stereo unspecified),9.76%
21,Cc1ccc2nc(-c3cccc(NC(=O)c4ccc5c(c4)OCCO5)c3)oc2c1,7.37%
22,CCC(=O)Nc1cccc(-c2nc3ccc(C)cc3o2)c1,19.1%
23,O=[N+]([O-])c1ccccc1N/N=C1\CCc2ccccc21,8.32%
24,O=C(NCc1nnc(SCC(=O)N2CCCc3ccccc32)o1)c1c(F)cccc1Cl,10.2%
25,COc1ccc(N=Cc2c(O)[nH]c3ccccc23)cc1,13%

row,Structure (SMILES),activation
1,CC(C)CSc1nnc2c(n1)[nH]c1ccccc12,3.64%
2,Fc1ccc(-c2nc3ccccc3[nH]2)cc1,13.1%
3,O=C(/C=C(\Nc1ccccc1)c1ccccc1)c1ccccc1,-0.624%
4,Cc1ccc(SCc2cn3cc(Cl)ccc3n2)cc1,7.16%
5,c1ccc2oc(SCc3cn4ccsc4n3)nc2c1,10.8%
6,O=C(CNC(=O)c1ccccc1F)c1ccccc1,0.87%
7,O=C(CCN1CCN(c2ccccc2)CC1)Nc1ccc(OCc2ccccc2)cc1,1.26%
8,Cc1ccnc(NC(=O)c2ccc(S(=O)(=O)N3CCC(C)CC3)cc2)c1,6.2%
9,CSc1ccc(/C=N/NC(=O)c2cc(O)cc(O)c2)cc1,15.1%
10,O=C(/C=C/c1ccc(OC2CSC2)cc1)c1ccccc1,2.74%
11,N=c1c2c(ncn1CCCO)Oc1c(ccc3ccccc13)C2c1ccccc1 (stereo unspecified),-1.09%
12,COc1ccc(O)c(/C=N/N2CCCCC2)c1,10.5%
13,COc1ccccc1CCc1nnc(CCC(=O)N(C)Cc2cccc3cnccc23)o1,7.69%
14,CC(/C=N/Nc1nc2ccccc2[nH]1)=C\c1ccccc1,6.18%
15,C(=N\Nc1nc2ccccc2[nH]1)/c1ccc2c(c1)OCCO2,8.63%
16,C=CCn1cc(/C=N/Nc2nc3ccccc3[nH]2)c2ccccc21,6.37% [at 6 µM]
17,Cc1ccsc1/C=N/Nc1nc2ccccc2[nH]1,13.7%
18,C(=N\Nc1nc2ccccc2[nH]1)/c1cccc2cccnc12,-6.2%
19,Cc1nn(-c2ccccc2)c(C)c1/C=N/Nc1nc2ccccc2[nH]1,20.5%
20,Clc1nc2ccccc2cc1/C=N/Nc1nc2ccccc2[nH]1,6.98%
21,C(=N\Nc1nc2ccccc2[nH]1)/c1cccs1,6.38%
22,O=C(NCCc1ccccc1F)C(=O)Nc1nccs1,8.45%
23,CSc1ccccc1OCc1cc(C(=O)N2CCCC(C)C2)no1 (stereo unspecified),18.5%
24,CCCC(=O)c1ccc(N2CCC(C)CC2)c(F)c1,8.52%
25,COc1ccc(C(=O)Nc2nnc(SCC(=O)Nc3ccc(NC(C)=O)cc3)s2)c(OC)c1,12.3%

row,Structure (SMILES),activation
1,Cc1ccc(NC(=O)c2ccc(F)cc2)nc1,15.3%
2,CCOC(=O)c1cnc2c(-c3ccccc3)cnn2c1N,7.17%
3,Cn1c(SCc2ccc(F)cc2)nnc1-c1ccccn1,13.4%
4,COC(=O)c1c(-c2ccc(SC)cc2)sc2ccc(OC)cc12,7.8%
5,O=C(O)c1cc(N/N=C/c2ccc(N3CCOCC3)cc2)ccc1Cl,-1.2%
6,Cc1cnc(NC(=O)c2ccccn2)s1,-0.046%
7,Cc1ccc(NC(=O)c2ccccn2)c(Br)c1,6.25%
8,COc1ccc(NC(=O)Nc2ccc3oc(C)nc3c2)cc1,13%
9,Fc1ccccc1-c1cc2ncccc2cn1,11.5%
10,COc1ccc(C(=O)COC(=O)c2cccs2)cc1,8.71%
11,COc1cccc(C(=O)COC(=O)c2cccs2)c1,11.3%
12,CCn1c(COc2ccc(OC)cc2)nc2ccccc21,11.6%
13,COc1ccccc1OCc1cc(C(=O)N2CCN(C)C(c3ccccc3)C2)no1 (stereo unspecified),15.3%
14,COc1cc(Cl)ccc1OCc1cc(C(=O)N(C)CC2CCCCO2)no1 (stereo unspecified),8.88%
15,Nc1nc(Nc2ccccc2)nc2ccccc12,2.38%
16,Cc1ccccc1Nc1nc(N)c2ccccc2n1,3.57%
17,CCOC(=O)c1oc2nc3c(cc2c1N)CCCC3,8.93%
18,O=C(CSc1nnc(C2CC2)n1C1CC1)c1ccc(Br)s1,10.4%
19,Oc1ccccc1-c1cc(-c2ccc(F)cc2)n[nH]1,19.7%
20,Cc1ccccc1-c1cc(-c2ccccc2O)n[nH]1,20.9%
21,COC(=O)c1cc(C)nc(Nc2nc(C(N)Cc3ccc(Cl)cc3)cs2)n1 (stereo unspecified),-5.29%
